Data: PubChem BioAssay AID504408 (Broad Institute, 2011)
The whole screen tested about 300,000 compounds, of which about 5,200 (1.7%) were called active. The sample holds actives, similar compounds and a random draw of the others, so the mix is not that of the screen. A number with no mark means an inactive call.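 The calls were made as follows: active = mean replicate activation of at least 50% with a set share of replicates each reaching 50%; inconclusive = only one of those two conditions met; inactive = mean below 50% and too few replicates reaching it.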

Assay: HSF-1 activators, primary screen, NIH3T3-HGL cells, MG132 stress, luminescence, single point (AID 504408);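 also: 0% = median of the neutral control wells and 100% = twice that signal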
Conditions: NIH3T3-HGL HSF-1 luciferase reporter, MG132, 8 h; at 9 µM; stronger effect = higher value; 100% = twice DMSO control signal

| SMILES | activation |
| --- | --- |
| O=S(=O)(Nc1cccc(-c2ccc(N3CCOCC3)nn2)c1)c1ccc(Cl)c(Cl)c1 | 5.14% |
| O=C(/C=C/c1ccc([N+](=O)[O-])o1)NNC(=O)c1ccc(F)cc1 | 71.3% (active) |
| Cc1nnc(N/N=C/c2ccccn2)[nH]c1=O | -18.5% |
| Cc1ccc(-c2cc(C(=O)N/N=C/C=C/c3ccco3)c3ccccc3n2)cc1C | -41.2% |
| Cc1cccc(NC(=S)NC(=O)c2ccc(Br)o2)c1 | 78.6% (active) |
| COc1ccc(CCNc2nc(-c3cccc(NC(C)=O)c3)cs2)cc1OC | -4.33% |
| CCCCOc1ccc(-c2nnc(-c3ccco3)o2)cc1 | 79.3% (active) |
| N#Cc1ccc(-c2ccc(Cl)cc2)nc1Oc1ccc(F)cc1 | 82.1% (active) |
| CCN(C(=O)CSc1ncnc2c1cnn2-c1ccccc1)C1CCS(=O)(=O)C1 (centres undefined) | -4.69% |
| Cn1c(CCN2CCCCCC2)nc2cc(NC(=O)Nc3ccccc3)ccc21 | 276% (active) |
| COc1cccc(NC(=O)CSc2nnc(-c3cccnc3)o2)c1 | 11.6% |
| Brc1cnc2ccccc2c1N1CCCCC1 | 4.42% |
| COc1ccc(Cl)cc1NC(=O)CN(C)C(=O)c1cc2ccccc2cc1OC | 21% |
| COC(=O)c1sccc1NC(=O)c1ccc(Cl)cc1 | 12.5% |
| CSc1nc2ccc(NC(=O)c3c(F)cccc3F)cc2s1 | 59.4% (active) |
| CCCSc1nc2[nH]ncc2c(=O)[nH]1 | -12.9% |
| O=C(Nc1ccc(F)c([N+](=O)[O-])c1)C1CCCO1 (centres undefined) | 9.04% |
| COc1ccc(C(=O)n2nc(-c3ccc(C)cc3)nc2N)cc1OC | -1.25% |
| CC(C)C(=O)Nc1cccc(NC(=O)c2ccc([N+](=O)[O-])cc2Cl)c1 | 32.5% |
| Cc1ccc(-c2cc(=O)[nH]c(NCc3ccccc3)n2)cc1 | 11.6% |
| Cc1ccc2c(=O)cc(C(=O)NCCc3ccc(S(N)(=O)=O)cc3)oc2c1C | 62.8% (active) |
| COc1ccc(C(=O)CN2C(=O)NC3(CCc4ccccc43)C2=O)c(OC)c1 (centres undefined) | -14% |
| O=C(NCc1ccccc1Cl)C(=O)NCC1CCCN1S(=O)(=O)c1cccs1 (centres undefined) | 4.38% |
| O=C(Oc1ccc(-c2nnco2)cc1)c1ccc(F)c(S(=O)(=O)N2CCOCC2)c1 | 12.4% |

| SMILES | activation |
| --- | --- |
| Cc1ccc(C)c(OCC(=O)N2CCN(C(=O)c3ccco3)CC2)c1 | 17% |
| CC(=O)N1CCN(C(=O)c2cc(-c3ccc(C)o3)nc3ccccc23)CC1 | -3% |
| c1cnc(N2CCN(c3ccc4ccccc4n3)CC2)nc1 | 53.3% (active) |
| Cc1cccc(NC(=O)CSc2nc3[nH]ncc3c(=O)[nH]2)c1 | 7.39% |
| COc1cccc(/C=C/c2ccc3ccccc3n2)c1OC(C)=O | -16.6% |
| C/C(CCC(=O)OC[C@H]1O[C@H](C#Cc2ccccc2)C=C[C@@H]1Oc1ccc(C)cc1)=N\OC[C@@H](O)[C@H]1O[C@@H]2OC(C)(C)O[C@@H]2[C@H]1O | 61.7% (active) |
| O=C(NC1CCCC1)c1cc(-c2ccccc2)on1 | 61.2% (active) |
| COc1ccc(-c2cc(C(=O)N/N=C/c3cccnc3)c3ccccc3n2)c(OC)c1 | 5.29% |
| Cc1nc(-c2ccc(Cl)cc2)sc1C(=O)NN | -2.26% |
| Cc1csc(NC(=O)c2ccc(-c3ccc(Cl)cc3Cl)o2)n1 | 3.06% |
| CCN(CC(=O)Nc1c(F)cccc1F)C(=O)C1CCC1 | -4.88% |
| CC(C)Nc1nnc(SC(C)C(=O)N(C)C2CCCCC2)s1 (centres undefined) | 7.73% |
| CC(=O)c1nn(-c2ccc(C)cc2)cc1C(=O)c1cccc(Br)c1 | -31.9% |
| Cc1cc(C)nc(S/C=C/C(=O)c2ccccc2)n1 | 111% (active) |
| CN(C(=O)COC(=O)c1ccc(Br)o1)c1c(N)n(Cc2ccccc2)c(=O)[nH]c1=O | 5.07% |
| CC1CCC(NC(=O)C2c3ccccc3C(=O)N2Cc2ccc3c(c2)OCO3)CC1 (centres undefined) | -8.55% |
| NS(=O)(=O)c1ccc(CCNC(=O)CN2C(=O)c3ccccc3S2(=O)=O)cc1 | -4.15% |
| CCOC(=O)c1ccc(Nc2cc3ccccc3c(=O)[nH]2)cc1 | -14.6% |
| CCc1cccc(C)c1NS(=O)(=O)c1cc(Br)cnc1N | 0.695% |
| CC(OC(=O)C1CC(=O)N(Cc2ccccc2)C1)C(=O)Nc1ccccc1[N+](=O)[O-] (centres undefined) | 8.17% |
| CCn1c(COc2ccccc2)nnc1SCC(=O)NCc1ccco1 | -12.7% |
| CCOC(=O)c1c(NC(=O)C2CC=CCC2C(=O)O)sc(C)c1CC (centres undefined) | -15% |
| Cc1cc2nc3n(c2cc1C)CC1CC(C(=O)NCCC(C)C)N(C)C31 (centres undefined) | 11.4% |
| Cc1ccc(CNS(=O)(=O)CCNC(=O)c2ccccc2)cc1 | -0.388% |

| SMILES | activation |
| --- | --- |
| Cc1ccnc(NC(=O)c2ccoc2C)c1 | 17.6% |
| O=C(Nc1ccccc1)Nc1nc2ccccc2s1 | 61.1% (active) |
| CC(=O)Nc1cccc(C(=O)OCC(=O)NCc2cc(C)c(O)c(C)c2)c1 | 3.6% |
| CC(C)n1c(COc2ccccc2)nc2ccccc21 | 12.3% |
| COc1ccc(C(=O)Oc2ccc(-c3nnco3)cc2)cc1S(=O)(=O)N1CCOCC1 | 7.88% |
| O=C(O)C(c1ccccc1)N1C(=O)/C(=C\c2ccc(-c3cccc(Cl)c3)o2)SC1=S (centres undefined) | -2.76% |
| COc1ccccc1CNS(=O)(=O)c1cc2c3c(c1)CCC(=O)N3CCC2 | 14.6% |
| O=C(O)C1C2C=CC(C2)C1C(=O)NCc1ccccc1 (centres undefined) | -13% |
| O=C(O)c1cc(Cl)c(Cl)cc1C(=O)Nc1cccc2ncccc12 | 56.4% (active) |
| CS(=O)(=O)N(Cc1ccc(Cl)cc1)c1ccc(C(=O)NCCSCc2ccco2)cc1 | 71.5% (active) |
| CCOC(=O)CNC(=O)CSc1nnc(COc2ccc(Cl)cc2)n1CC | 52.7% (active) |
| O=C(CNC(=O)c1ccccc1Br)NCCSc1ccc(Br)cc1 | 8.99% |
| O=C(NC(=S)N1CCCCC1c1cccnc1)c1ccccc1 (centres undefined) | 4.49% |
| CC1=C(/C=C/C(C)=C/C=C/C(C)=C/C=C/C=C(C)/C=C/C=C(C)/C=C/C2=C(C)CCCC2(C)C)C(C)(C)CCC1 | 54.5% (active) |
| CCCCN(C(=O)c1ccc(S(=O)(=O)N2CCOCC2)cc1)C1CCS(=O)(=O)C1 (centres undefined) | -15% |
| CCC(C)N(C(=O)Cn1nc(C)c([N+](=O)[O-])c1C)C1CCS(=O)(=O)C1 (centres undefined) | -1.43% |
| CC1Cc2ccccc2N1C(=O)CSc1nc2ccccc2o1 (centres undefined) | 67.8% (active) |
| Cc1cc(C)n2nc(C(=O)OC(C)C(=O)c3cc(C)c(C)cc3C)nc2n1 (centres undefined) | 4.08% |
| O=C(Nc1ccccc1)OCc1cn(-c2ccc(Cl)cc2)nn1 | -2.71% |
| Cc1ccc(S(=O)(=O)N(CC(=O)N2CCc3ccccc3C2)c2cccc(Cl)c2)cc1 | 13% |
| COn1c(-c2ccc(Cl)cc2Cl)nc2ncccc21 | 22.3% |
| CCN(C(=O)CSc1nnnn1-c1ccccc1OC)C1CCS(=O)(=O)C1 (centres undefined) | 26% |
| CCOc1ccc(N=C2SC(C(=O)O)CC(=O)N2C)cc1 (centres undefined) | -0.001% |
| Cc1cccc(OC(=O)c2sc3ncn(C)c(=O)c3c2C)c1 | 17.3% |

| SMILES | activation |
| --- | --- |
| COc1ccc(C(=O)Nc2c(Cl)cc(Cl)cc2C(=O)N2CCC(C)CC2)cc1 | 18% |
| CCN(CC)CCn1c2c(c(SCC(=O)Nc3ccc(C(C)C)cc3)nc1=O)CCC2 | 8.29% |
| O=C(COC(=O)c1ccc([N+](=O)[O-])cc1Cl)NC(=O)c1ccccc1 | -8.14% |
| Nc1c(C(=O)Nc2ccc3c(c2)OCCO3)nnn1Cc1ccccc1 | 43.5% |
| Cc1onc(C(=O)Nc2ccc3c(c2)OCO3)c1[N+](=O)[O-] | 10.2% |
| Cc1ccc(S(=O)(=O)N2CCN(C(=O)c3ccc(-n4cncn4)c([N+](=O)[O-])c3)CC2)cc1 | -21.4% |
| O=C(NNC(=S)Nc1ccc(Br)cc1Cl)c1ccco1 | 59% (active) |
| O=C(O)CC1=C(Nc2ccccc2)C(=O)N(c2ccccc2)C1c1ccc(Cl)cc1 (centres undefined) | 65.5% (active) |
| Cc1ccc2c(NC(=O)C3CC3)cccc2n1 | -0.793% |
| CCc1nnc(NS(=O)(=O)c2ccc(NC(=O)c3cccc(OC(F)(F)C(F)F)c3)cc2)s1 | -15.3% |
| NC(=S)N/N=C/c1ccc([N+](=O)[O-])cc1 | 19.9% |
| O=C(Cc1ccc(S(=O)(=O)N2CCOCC2)s1)NCCOc1ccccc1F | 3.3% |
| COc1ccc(/C=N/NC(=O)c2cccc(C(F)(F)F)c2)cc1 | 0.104% |
| COc1ccc(/C=N/Nc2ccccc2C(=O)O)cc1 | 12.9% |
| N#CC(=C1SC=CS1)c1nc(-c2ccccc2)cs1 | 44.5% |
| COc1ccc2oc(C(=O)NCc3ccco3)c(C)c2c1 | 6.69% |
| O=c1[nH]c(CSc2ncc(-c3ccc(F)cc3)n2Cc2ccco2)nc2ccccc12 | 41.8% |
| Cc1noc(C)c1/C=N/Nc1ccc2ccccc2n1 | 59.1% (active) |
| COc1cccc(Nc2nc(N)c([N+](=O)[O-])c(NCc3ccco3)n2)c1 | 27.8% |
| Cc1ccc(OCCNC(=O)CNC(=O)c2ccc(C)c(C)c2)cc1 | 16.2% |
| CN1CCN(S(=O)(=O)c2ccc(Nc3ccc(F)cc3)nc2)CC1 | -7% |
| O=C(OCC1OC(Oc2ccc(O)cc2)C(O)C(O)C1O)c1ccccc1 (centres undefined) | -4.63% |
